Measurements as given in PubChem BioAssay (NCATS).
Several values for one entry are separate records, joined by “and”; a condition that tells them apart may be missing. Equal values may be shown once. Results filed as inconclusive are left out. Values without a mark were called inactive. Activity calls are given as the source filed them. The call rests on the fitted dose curve; in most records, active means well fitted inhibition curve with a large enough effect; inconclusive means small, poorly fitted or top-dose-only effect; inactive means flat fitted curve, though single readings scatter.

The compounds below were run on astro (assay: Drug repurposing screens with cells derived from glioblastoma tumor samples (AID 1345199; further: nearly all actives have a fitted effect of over 40% in size)). Details: viability, ATP luminescence, 48 h; series mostly up to 45.9 µM; activity, negative = cell killing: at the top concentration.
Protocol: CD133+ cells were isolated from GBM patient biopsies and cultured as neurospheres. Neurospheres from four patients were used to screen the NCATS pharmaceutical collection (NPC) library of approved drugs and bioactive compounds. […] The neurospheres were incubated with drugs for 48 hours in 1536-well format, then assayed with an ATP content cell viability assay. […] These hits were cherry picked to confirm activity in the four original GBM lines screened plus three other slower growing GMB lines (unable to yield enough cells for a full primary screen). Variable activities of the confirmed primary hits in the different GBM patient lines were observed. The patient line 206 responded to the greatest number of compounds and line 923 responded to the least amount of active compounds.
On the % scale 0 is the no-effect control and ±100 the full control effect; potency means the concentration at half of the fitted maximal effect.

In order of falling “activity, negative = cell killing” value:
1. CC1NCCOC1c1ccccc1 (stereo not given)  6.59%
2. C#CCOC(C(=O)OCCN(C)C)(c1ccccc1)c1ccccc1  5.33%
3. CC(C)=CC1C(C(=O)OCc2cccc(Oc3ccccc3)c2)C1(C)C (stereo not given)  3.78%
4. Cn1c(CCCC(=O)O)nc2cc(N(CCCl)CCCl)ccc21  -2.37%
5. Cc1ccc2c(c1)C1CN(C)CCC1N2 (stereo not given)  -3.11%
6. NCC(CC(=O)O)c1ccc(Cl)cc1 (stereo not given)  -3.56%
7. CN(C)CCc1ccc(O)cc1  -3.83%
8. N[C@@H]1C[C@H]1c1ccccc1  -5.14%
9. CCC(C(N)=O)N1CCCC1=O (stereo not given)  -5.28%
10. C=C1CC[C@@]2(O)[C@H]3Cc4ccc(O)c5c4[C@@]2(CCN3CC2CC2)[C@H]1O5  -8.13%
11. CC(C)(C)NCC(O)c1cc(Cl)c(N)c(Cl)c1 (stereo not given)  -10.8%
12. NN=C(N)N  -11.3%
13. COc1ccc(C(=O)c2c(C)n(CCN3CCOCC3)c3ccccc23)cc1  -12.7%
14. O=C(O)c1ccc2[nH]cc(CCCCN3CC=C(c4ccccc4)CC3)c2c1  -14%
15. C#CCN(C)[C@H](C)Cc1ccccc1  -14.2%
16. CC(C)(N)Cc1ccc(Cl)cc1  -14.6%
17. Cc1cccc(C)c1NC1=NCCCS1  -14.7%
18. CCCC(C)(COC(N)=O)COC(=O)NC(C)C (stereo not given)  -17.2%
19. COc1ccccc1N1CCNCC1  -17.2%
20. CN1C[C@H](CNC(=O)OCc2ccccc2)C[C@@H]2c3cccc4c3c(cn4C)C[C@H]21  -17.8%
21. CCCN1CCC[C@@H]2Cc3nc(N)ncc3C[C@H]21  -18%
22. C=C1C[C@@H]2[C@H](CC[C@]3(C)C(=O)CC[C@@H]23)[C@@]2(C)C=CC(=O)C=C12  -20.5%
23. CC(C)=CCOc1c2occc2cc2ccc(=O)oc12  -20.5%
24. CCN(C(C)=O)c1cccc(-c2ccnc3c(C#N)cnn23)c1  -20.7%
25. CC[N+]1(C)CCCC(OC(=O)C(O)(c2ccccc2)c2ccccc2)C1 (stereo not given)  -22.8%
26. N[C@@H](Cc1ccc(Oc2cc(I)c(O)c(I)c2)c(I)c1)C(=O)O  -23.2%
27. NCCc1cc(O)c(O)cc1O  -25.3%
28. CCCN1CCC[C@@H]2Cc3[nH]ncc3C[C@H]21  -25.3%
29. FC(F)(F)c1cccc(C2=CCN(CCc3ccc4ccccc4c3)CC2)c1  -28.5%

c1ccc2c(c1)Nc1ccccc1S2 was tested, and the Potency was “inactive”.
In the case of Oc1ccc(Cl)cc1Cc1ccccc1, the Potency is reported as 35.5 µM (active).
For C[C@H]1O[C@@H](O[C@H]2[C@@H](O)C[C@H](O[C@H]3[C@@H](O)C[C@H](O[C@H]4CC[C@@]5(C)[C@H](CC[C@@H]6[C@@H]5CC[C@]5(C)[C@@H](C7=CC(=O)OC7)CC[C@]65O)C4)O[C@@H]3C)O[C@@H]2C)C[C@H](O)[C@@H]1O, the Potency was 0.1 µM (active).
For C=C(C)[C@H]1Cc2c(ccc3c2O[C@@H]2COc4cc(OC)c(OC)cc4[C@@H]2C3=O)O1, the Potency was 0.562 µM (active).
In the case of Oc1cc(Cl)ccc1Oc1ccc(Cl)cc1Cl, the Potency is reported as 28.2 µM (active).
O=c1[nH]c2ccccc2n1C1CCN(CCCC(c2ccc(F)cc2)c2ccc(F)cc2)CC1 was tested, and the Potency was 17.8 µM (active).
With C[C@@H]1O[C@@H](O[C@H]2C[C@@H](O)[C@]3(CO)[C@H]4[C@H](O)C[C@]5(C)[C@@H](C6=CC(=O)OC6)CC[C@]5(O)[C@@H]4CC[C@]3(O)C2)[C@H](O)[C@H](O)[C@H]1O the Potency was 316 nM (active) and 89.1 nM (active).

In order of falling “activity, negative = cell killing” value:
1. O=P1(NCCCl)OCCCN1CCCl (stereo not given)  -7.08% [at 21.2 µM]
2. NCC1(CC(=O)O)CCCCC1  -7.85% [at 21.2 µM]
3. Clc1ccc(CCC(Cn2ccnc2)Sc2c(Cl)cccc2Cl)cc1 (stereo not given)  -17.7% [at 21.2 µM]

In the case of CCC(=O)C(CC(C)N(C)C)(c1ccccc1)c1ccccc1 (stereo not given), the “activity, negative = cell killing” value is reported as -27.6% [at 91.6 µM].
